Many of the other results were omitted from the sample, so hits are more common in it than they were.
Pf Dd2 inh: Plasmodium falciparum Dd2 growth inhibition. AID 1347417. Potency, µM (doses to about 28.9 µM), for the others: at the highest dose activity, negative = inhibition, usual class: inhibitors. P. falciparum Dd2 growth, SYBR Green, 72 h. 4.3% of 120,000 active; active = well fitted inhibition curve with a large enough effect;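 note: plate controls were DMSO vehicle for no effect and reference drug for full effect; nearly all actives have a fitted effect of over 65% in size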
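Readout: SYBR Green fluorescence, 485 nm excitation, 535 nm emission, after ~16 h lysis at 37C. Before that, Dd2-infected red cells (2.5% hematocrit) grew 72 h with compound, 29 uM top final concentration.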
The depositor's hits bear a star; i = inactive; [ ] = remark or other dose. Potency is the fitted concentration of half-maximal effect.

SMILES	Pf Dd2 inh
CCOc1cccc(CN(C)C(=O)CN2CC3(CCN(C)CC3)CC2=O)c1	-20%
O=C(NCCn1cccn1)c1ccc(C2CCNC2)cc1 (stereo not drawn)	-8%
Cn1cccc1CNC(=O)Cn1nc2c(cc1=O)CCCCC2	-8%
Cc1nc(-c2c3n(c(=O)n(CC(=O)Nc4ccc(F)cc4F)c2=O)CCCC3)no1	-24%
Cc1c(C(=O)Nc2cccc(C(F)(F)F)c2)oc2ccc(S(=O)(=O)N(C)C3CCCCC3)cc12	11µM*
CCCC(=O)N1CCc2cc(OC)c(OC)cc2C1COc1ccc2c(C)cc(=O)oc2c1 (stereo not drawn)	7.1µM*
CCCc1cnc2c(c1SCc1cccc(C)c1)c(=O)n(C)c(=O)n2C	11µM*
COc1ccc(C2(C(=O)N3CCCC(c4nc(-c5ccccc5)no4)CCNC(=O)CC3)CC2)cc1 (stereo not drawn)	7.9µM*
Cc1noc(C)c1S(=O)(=O)N(C)C1CCc2nn(CC3CC3)c(=O)n2CC1 (stereo not drawn)	i
COC(=O)C(NC(=O)N1CCc2nc3cc(-c4ccccc4)[nH]n3c(=O)c2C1)C(C)C (stereo not drawn)	i[5.79 µM]
CSc1cccc(NC(=O)C2CCN(c3nc4ccccc4[nH]3)CC2)c1	i
CCC(C(=O)NC1CCCCC1)n1c(SCc2cccc(C)c2)nc2ccncc21 (stereo not drawn)	-30%
Cc1ccc(-c2nnc(Nc3ccc(F)cc3)c3ccccc23)cc1S(=O)(=O)NC(C)C	11µM*
O=c1[nH]c(C2CCCN(Cc3ccc(C(F)(F)F)cc3)C2)nn1-c1ccccc1 (stereo not drawn)	-20%
CC(C)C12CN3CC(C(C)C)(CN(C1)C3c1ccc(Cl)cc1)C2=O (stereo not drawn)	-13%
CCOc1ccc(CN2C(=O)c3ccccc3Sc3ccc(C(=O)NC)cc32)cc1	-14%
COC(=O)[C@@H](C)NC(=O)[C@H]1CN(C(=O)c2cccnc2)CCN1C(=O)NC1CCCCC1	14%
CS(=O)(=O)N(C1CC1)C1CCOC2(CCN(C(=O)c3cc(F)ccc3F)CC2)C1 (stereo not drawn)	-24%
O=C(NCCc1ccncc1)C1CN(C(=O)c2cccc(Cl)c2)CC12CCOCC2 (stereo not drawn)	4%
COc1ccccc1-c1cnc(NC(=O)c2cccnc2)c2c1CCO2	20%[44.1 µM]
COc1ccc(CN2CCc3nc(N4CCN(c5ccc(F)cc5)CC4)ncc3C2)c(OC)c1OC	11µM*
COc1cc2c(cc1OC)C(COc1ccc(C(C)C)cc1)N(C(=O)c1ccc(S(=O)(=O)N3CCCC3)cc1)CC2 (stereo not drawn)	13µM*
CCOC(=O)c1cc(-c2ccc(C)cc2)n(CCC(=O)Nc2ccc(C(C)C)cc2)c1C	8.9µM*
CN1Cc2cccn2CC1CNC(=O)c1ccccc1 (stereo not drawn)	11µM*
CCCN(CCC)C(=O)CSc1nc2ccccc2c(=O)n1Cc1ccco1	11µM*
SMILES	Pf Dd2 inh
COC(=O)CNC(=O)c1nc(-c2ccc(Cl)nc2)c2cnccn12	10%
CCC(CC)NC(=O)CCC1CCN(C(=O)c2ccccc2Cl)CC1	-13%
COc1ccc(NC(=O)c2oc3c(c2C)-c2nn(Cc4c(F)cccc4Cl)cc2CC3)c(OC)c1	i
COc1ccc(-c2nc(C(C)C)nc3c2CCN(C(=O)Nc2ccccc2)CC3)cc1	5µM*
OC(c1ccc2c(c1)CCO2)c1nc(Nc2cccc(C(F)(F)F)c2)n[nH]1 (stereo not drawn)	i
Cn1c(CN2CCCCC2)nc2cc(NC(=O)c3ccc(Cl)cc3)ccc21	-14%
CC(C)(C)c1cccc(CN2CCC3(CCNCC3)C2)c1O	10µM*
COCCOc1ccc2c(n1)CCN(C(=O)c1ccccc1OC)C2	-12%
CN1C[C@H](O)C[C@H]1c1nnc2n1CCN(C(=O)c1cccs1)CC2	9%
Cc1cccc(/C=C/c2onc(C)c2S(=O)(=O)N2CCC(C(=O)N3CCC(C)CC3)CC2)c1	57%
COCC(=O)Nc1ccc(-c2noc([C@@H]3CCCN3Cc3cccnc3)n2)cn1	8.9µM*
Cc1ccc(CSC2=Nc3ccccc3C3=NC(CCC(=O)NCCc4ccccc4)C(=O)N23)cc1 (stereo not drawn)	10µM*
O=C(Cc1ccsc1)Nc1cnc(-c2ccccc2)nc1	-4%
COCCOCC(=O)N1CCC2(CC1)c1[nH]c3ccccc3c1CCN2C	-22%
COc1cccc(-c2nc(N3CCOCC3)cc3c2CN(CC2CC2)C3=O)c1OC	4%[44.1 µM]
Cc1cc(C(=O)N2C[C@@H](Oc3ccccc3)C[C@@H]2C(=O)N2CCOCC2)nn1C	-7%
CN1CCC(N2CCC(CN(Cc3ccncc3)C(=O)c3cnc[nH]3)CC2)CC1	-15%
CC(=O)NCC1CCCN(C(=O)c2cc(Cn3ccc4ccccc43)[nH]n2)C1 (stereo not drawn)	-7%
O=C(c1cncc(Br)c1)N1CCC2(CC1)CC(O)CCO2 (stereo not drawn)	13%
O=C(NC1CCCN(c2cc(-c3ccccc3)[nH]n2)C1)C1CCCC1 (stereo not drawn)	-11%
CCN1C(=O)COC[C@@H]1[C@H](O)c1ccc(NC(=O)c2ccnc(Cl)c2)cc1	-6%[44.1 µM]
COc1ccc(F)cc1C(=O)N1CC[C@@H]2[C@@H](CCC(=O)N2CCN)C1	-11%
Cc1ccc(C(=O)N2CCC([C@@H]3CNC[C@H]3CO)CC2)cc1F	-18%
CN(C)Cc1cn2c(=O)n(C)cc(-c3ccc(F)c(Cl)c3)c2n1	2.5µM*
C=CCNc1ncnc2c1CCN(C(=O)Cc1c[nH]c(=O)[nH]c1=O)CC2	12%
SMILES	Pf Dd2 inh
COc1cccc(CC(=O)NC2CCN(c3ccc(C)cc3)C2=O)c1 (stereo not drawn)	i
CCC(=O)NCc1cccnc1Oc1ccccc1OC	5%
COCCNC(=O)c1nc2sccn2c1Br	1%[44.1 µM]
Cc1c(F)cccc1NC(=O)N1CCC(n2cnnc2C2CC2)C1 (stereo not drawn)	-22%
CCCN1CCC2(CCN(C(=O)COC)CC2)Oc2ccccc21	-18%[44.1 µM]
N#Cc1ccccc1CN1CC[C@@H]2C(=O)NCCCCCCN(Cc3ccncc3)[C@@H]2C1	-47%
CCc1ccc(N2C(=O)CSC23C(=O)N(Cc2cccc(F)c2)c2ccccc23)cc1 (stereo not drawn)	-11%
CN(Cc1ccc(F)cc1)C(=O)c1ccc(Cl)nc1	-10%[44.1 µM]
COc1ccc(N2CCN(Cc3cc(=O)oc4ccc(OC)cc34)CC2)cc1	-13%
C#CCNC(=O)C[C@@H]1O[C@H](CNC(=O)c2ccc(C)cc2)[C@@H](O)[C@H]1O	10%[44.1 µM]
CCO[C@H]1CN(C(=O)c2ccc(Oc3ccccc3)o2)C[C@@H]1O	i
Cc1ccc(CNC(=O)c2ccc3nc(N4CCCCC4)sc3c2)cc1	-8%
Cc1noc(C)c1[S+](=O)([O-])N1CCC(c2nn(-c3ccc(F)cc3)c(=O)[nH]2)CC1	i
COCCN1C(=O)c2cccn2CC1CNC(=O)CCc1ccccc1 (stereo not drawn)	-11%
N#Cc1ccc(CN2CCCCCNC(=O)[C@@H]3CCC[C@@H]32)cc1	-20%
Cc1ccc(-c2nnc(C3CN(C(=O)c4cccs4)CC34CCOCC4)o2)cc1 (stereo not drawn)	-4%

Source: PubChem BioAssay
